These results are taken from PubChem BioAssay.

Molecules are shown by their SMILES. Values joined by “and” are separate entries in the source; they are usually repeats but may differ in a detail not shown here. Identical values can stand only once. Results filed as inconclusive are left out. More than one record can exist for a structure, and the calls need not agree. Active and inactive are the calls of the source.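 The calls were made as follows, unless noted: active = normalized viability below 100% at a tested concentration; inactive = the rest.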

A short description of assay [1]: growth inhibition of DIPG glioma cells, dose response, cell-based, SU-DIPG-XVII, MIPE5.0, CellTiter-Glo, qHTS (AID 1347060; cut-off not given, nearly all actives have AC50 up to about 26 µM;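 as to AC50: cells exposed to compound for 48 hours before viability readout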). To be noted: SU-DIPG-XVII viability, CellTiter-Glo ATP luminescence.
A short description of assay [2]: viability loss in pontine glioma line – cell-based, SU-DIPG-XXV, MIPE5.0, CellTiter-Glo, qHTS, dose response (AID 1347065; cut-off not given, nearly all actives have AC50 up to about 26 µM;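 also: cells exposed to compound for 48 hours before ATP readout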). To be noted: CellTiter-Glo ATP luminescence.
The nature of assay [3]: SU-DIPG-VI glioma cell viability, MIPE4.0 library, CellTiter-Glo luminescence, qHTS (AID 1347066; cut-off not given, nearly all actives have AC50 up to about 30 µM;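 also: cells exposed to compound for 48 hours before readout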). The following applies: CellTiter-Glo ATP luminescence.
Assay [4] in a line: SU-DIPG-XXV glioma cell viability, MIPE5.0 library, qHTS (AID 1347068; cut-off not given, nearly all actives have IC50 up to about 30 µM;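 as to IC50: cells exposed to compound for 48 hours before viability readout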).
A short description of assay [5]: JHH-DIPG-1 glioma cell viability, MIPE5.0 library, CellTiter-Glo luminescence, qHTS (AID 1347067; cut-off not given, nearly all actives have AC50 up to about 26 µM;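 also: cells exposed to compound for 48 hours before readout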). The following applies: JHH-DIPG-1 glioma viability, CellTiter-Glo ATP luminescence.
Assay [6] can be described thus: kinase inhibitors against Plasmodium liver-stage infection, cell-based, known kinase inhibitor set, luminescence, hepatoma host viability (AID 624392; call rule not given here;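 also: infected cells incubated roughly two days before readout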). The following applies: Plasmodium liver stage in hepatoma cells, luciferase luminescence, concentration not given here; liver cell % of control: measured here: host liver cell viability; parasite % of control: stronger effect = lower value.

Assay [7] is described as follows: modifiers of HSF1 nuclear foci, imaging, Selleck Cancer Library (AID 1347162; in the data active = plate-normalised HSF1 focus index below about 0.46). The following applies: human cells, at 10 µM; SSMD: measured here: HSF1 foci SSMD mean; cell count: measured here: cell number; plate-normalised HSF1 focus index: stronger effect = lower value.
A short description of assay [8]: ovarian cancer cell viability with rucaparib, profiling panel, oncology-focused library, rucaparib conditional (AID 1508598). The following applies: patient-derived ovarian cancer cells, CellTiter-Glo viability, 144 h, stronger effect = lower value.
Assay [9] is described as follows: phospholipid biosynthesis inhibitors in animal cells, primary screen, cell-based, LOPAC library, screen 4 (AID 1347384; call rule not given here). The following applies: phospholipid biosynthesis inhibition screen, at 10 µM.
Assay [10] in a line: viability rescue of complex I mutant cybrids, primary screen, cell-based, galactose medium, ATP luminescence (AID 1645843;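 active = z-score of at least 1.8 in each of two replicates, scored against plate mean and spread of sample wells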;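 also: positive z means more ATP and so rescue of galactose-driven cybrid death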). To be noted: complex I mutant cybrid cells, 72 h, stronger effect = higher value.
The nature of assay [11]: sensitizers of A549 cells to miR-34 induction, primary screen, imaging, A549 dox-inducible miR-34, nuclei and caspase counts (AID 1347080;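 active = compounds whose cell count with miR-34 switched on is under 0.7 times the count with it off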). To be noted: A549 miR-34 inducible, Hoechst nuclei count, 48 h.
The mark [12] stands for this setting: at 0.000305 µM, OCI-C5x cells, with rucaparib 10 µM, 100% = cells with rucaparib alone.
[13] abbreviates: at 0.000305 µM, OCI-C5x cells, without rucaparib.
[14] abbreviates: at 0.000305 µM, OCI-P5x cells, with rucaparib 20 µM, 100% = cells with rucaparib alone.
The mark [15] stands for this setting: at 0.000305 µM, OCI-P5x cells, without rucaparib.
The mark [16] stands for this setting: at 0.00122 µM, OCI-C5x cells, with rucaparib 10 µM, 100% = cells with rucaparib alone.
[17] abbreviates: at 0.00122 µM, OCI-C5x cells, without rucaparib.
The mark [18] stands for this setting: at 0.00122 µM, OCI-P5x cells, with rucaparib 20 µM, 100% = cells with rucaparib alone.
Setting [19] is: at 0.00122 µM, OCI-P5x cells, without rucaparib.
[20] abbreviates: at 0.00488 µM, OCI-C5x cells, with rucaparib 10 µM, 100% = cells with rucaparib alone.
The mark [21] stands for this setting: at 0.00488 µM, OCI-C5x cells, without rucaparib.
[22] abbreviates: at 0.00488 µM, OCI-P5x cells, with rucaparib 20 µM, 100% = cells with rucaparib alone.
Where [23] appears, read: at 0.00488 µM, OCI-P5x cells, without rucaparib.
Where [24] appears, read: at 0.0195 µM, OCI-C5x cells, with rucaparib 10 µM, 100% = cells with rucaparib alone.
Setting [25] is: at 0.0195 µM, OCI-C5x cells, without rucaparib.
[26] abbreviates: at 0.0195 µM, OCI-P5x cells, with rucaparib 20 µM, 100% = cells with rucaparib alone.
[27] abbreviates: at 0.0195 µM, OCI-P5x cells, without rucaparib.
Where [28] appears, read: at 0.0781 µM, OCI-C5x cells, with rucaparib 10 µM, 100% = cells with rucaparib alone.
[29] abbreviates: at 0.0781 µM, OCI-C5x cells, without rucaparib.
Setting [30] is: at 0.0781 µM, OCI-P5x cells, with rucaparib 20 µM, 100% = cells with rucaparib alone.
[31] abbreviates: at 0.0781 µM, OCI-P5x cells, without rucaparib.
Setting [32] is: at 0.313 µM, OCI-C5x cells, with rucaparib 10 µM, 100% = cells with rucaparib alone.
The mark [33] stands for this setting: at 0.313 µM, OCI-C5x cells, without rucaparib.
The mark [34] stands for this setting: at 0.313 µM, OCI-P5x cells, with rucaparib 20 µM, 100% = cells with rucaparib alone.
The mark [35] stands for this setting: at 0.313 µM, OCI-P5x cells, without rucaparib.
[36] abbreviates: at 1.25 µM, OCI-C5x cells, with rucaparib 10 µM, 100% = cells with rucaparib alone.
Setting [37] is: at 1.25 µM, OCI-C5x cells, without rucaparib.
Setting [38] is: at 1.25 µM, OCI-P5x cells, with rucaparib 20 µM, 100% = cells with rucaparib alone.
The mark [39] stands for this setting: at 1.25 µM, OCI-P5x cells, without rucaparib.
Where [40] appears, read: at 5 µM, OCI-C5x cells, with rucaparib 10 µM, 100% = cells with rucaparib alone.
The mark [41] stands for this setting: at 5 µM, OCI-C5x cells, without rucaparib.
The mark [42] stands for this setting: at 5 µM, OCI-P5x cells, with rucaparib 20 µM, 100% = cells with rucaparib alone.
[43] abbreviates: at 5 µM, OCI-P5x cells, without rucaparib.

On to `CO[C@@H]1C(N(C)C(=O)c2ccccc2)C[C@H]2O[C@]1(C)n1c3ccccc3c3c4c(c5c6ccccc6n2c5c31)C(=O)NC4=O` (some centres undefined), for which the AC50 in assay [1] and in assay [2] was 0.934 µM (active) throughout. Further, the result in assay [3] was inactive.
As to `O=C(Nc1nnc(-c2ccco2)o1)c1cc(-c2ccccc2)nc2ccccc12`, the AC50 in assay [1] was 26.3 µM (active); in [2], 20.9 µM (active); in assay [3] it was 14.8 µM (active). Besides, the outcome in assay [4] was inactive.
For the molecule `Cc1c(NC(=O)c2cc3c(s2)CCCC3)cccc1-c1cn(C)c(=O)c(Nc2ccc(C3C(=O)N(C)CCN3C)cc2)n1` (centres undefined), the AC50 in assay [1] was 23.5 µM (active); in assay [2], 18.6 µM (active); in assay [5], 18.6 µM (active).
On to `O=C(Nc1cccc(Cl)c1)Nc1ncc(CCNc2ncnc3ccsc23)s1`, for which the liver cell % of control in [6] is 68.4% and 82.5% and 102%. In addition, in assay [6], the parasite % of control was 0.394% (inactive) and 0.318% (inactive) and 0.473% (active). The molecule also showed an SSMD in assay [7] of 1.43. The same molecule gave a cell count in assay [7] of 7300. Further, the plate-normalised HSF1 focus index in assay [7] is 1.08 (inactive). Besides, the viability is 108% (inactive) in assay [8] (setting [12]); 107% (inactive) in [8] (setting [13]); 122% (inactive) in assay [8] (setting [14]); 122% (inactive) in assay [8] (setting [15]); 98.1% (active) in [8] (setting [16]); 97.4% (active) in assay [8] (setting [17]). Moreover, the viability was 115% (inactive) in assay [8] (setting [18]); 94.7% (active) in assay [8] (setting [19]); 95.1% (active) in assay [8] (setting [20]); 96.5% (active) in assay [8] (setting [21]); 112% (inactive) in assay [8] (setting [22]); 91.7% (active) in assay [8] (setting [23]). In addition, the viability in [8] (setting [24]) was 112% (inactive); in assay [8] (setting [25]), 109% (inactive); in assay [8] (setting [26]), 99.4% (active); in assay [8] (setting [27]) it was 85.1% (active); in assay [8] (setting [28]), 91.8% (active); in assay [8] (setting [29]), 109% (inactive). In addition, the viability in [8] (setting [30]) was 99.1% (active); in assay [8] (setting [31]), 85.1% (active); in assay [8] (setting [32]), 91.9% (active); in [8] (setting [33]) it was 103% (inactive); in assay [8] (setting [34]), 96.5% (active); in assay [8] (setting [35]), 81.4% (active). Moreover, the viability was 94.3% (active) in assay [8] (setting [36]); 108% (inactive) in assay [8] (setting [37]); 97.9% (active) in assay [8] (setting [38]); 88.4% (active) in assay [8] (setting [39]); 170% (inactive) in assay [8] (setting [40]); 150% (inactive) in [8] (setting [41]). Further, the viability in assay [8] (setting [42]) was 51.5% (active); in [8] (setting [43]), 61.4% (active).
In turn, `CCC(CC)CC1(C(=O)Nc2ccccc2SC(=O)C(C)C)CCCCC1` had an SSMD in assay [7] of 1.84. For the same molecule, the cell count in assay [7] is 6890. Besides, the plate-normalised HSF1 focus index in [7] is 1.09 (inactive). Further, the viability was 115% (inactive) in [8] (setting [12]); 112% (inactive) in assay [8] (setting [13]); 92.5% (active) in [8] (setting [14]); 91.2% (active) in [8] (setting [15]); 109% (inactive) in assay [8] (setting [16]); 105% (inactive) in assay [8] (setting [17]). Also, the viability in assay [8] (setting [18]) was 97.3% (active); in assay [8] (setting [19]), 96% (active); in [8] (setting [20]), 111% (inactive); in assay [8] (setting [21]), 114% (inactive); in assay [8] (setting [22]), 101% (inactive); in assay [8] (setting [23]), 99.6% (active). For the same molecule, the viability was 127% (inactive) in assay [8] (setting [24]); 110% (inactive) in assay [8] (setting [25]); 104% (inactive) in [8] (setting [26]); 108% (inactive) in assay [8] (setting [27]); 110% (inactive) in assay [8] (setting [28]); 115% (inactive) in assay [8] (setting [29]). Also, the viability is 104% (inactive) in assay [8] (setting [30]); 103% (inactive) in [8] (setting [31]); 99.9% (active) in [8] (setting [32]); 121% (inactive) in assay [8] (setting [33]); 107% (inactive) in assay [8] (setting [34]); 103% (inactive) in assay [8] (setting [35]). Also, the viability in assay [8] (setting [36]) is 113% (inactive); in assay [8] (setting [37]) it was 126% (inactive); in [8] (setting [38]), 107% (inactive); in assay [8] (setting [39]) it was 102% (inactive); in [8] (setting [40]), 110% (inactive); in assay [8] (setting [41]), 120% (inactive). Also, the viability in assay [8] (setting [42]) was 103% (inactive); in assay [8] (setting [43]) it was 108% (inactive).
Consider `O=C(Nc1ccc2c(c1)CCN(Cc1ncn[nH]1)C2)c1ccccc1-c1ccc(C(F)(F)F)cc1`, for which, in assay [9], the result was inactive. For the same molecule, in assay [10], the z-score is 0.755 (inactive).
For the molecule `Nc1nc(OC(c2ccc(-c3cccc(F)c3)cc2)C(F)(F)F)cc(-c2ccc(C[C@H](N)C(=O)O)cc2)n1` (some centres undefined), the molecule was called inactive in assay [1], in assay [2] and in assay [4].
With `COc1ccc(Cl)c(Nc2ncnc3cc(OCC4CCN(C)CC4)c(OC)cc23)c1`, the results for the AC50 in [1] and in assay [5] were 3.72 µM (active) and 20.9 µM (active), respectively. Moreover, the call in assay [4] was inactive.
As to `Cn1cc(-c2ccc(F)c(C(F)(F)F)c2)nc1C1CCN(c2ncnc3[nH]ncc23)CC1`, the result in assay [1], in [2] and in assay [4] was inactive.
For `CO[C@@H]1[C@H](N(C)C(=O)c2ccccc2)C[C@H]2O[C@]1(C)n1c3ccccc3c3c4c(c5c6ccccc6n2c5c31)C(=O)NC4`, the AC50 in assay [1] is 1.66 µM (active). Besides, the call in [3] was inactive.
With `C=CC(=O)N[C@H]1CN(c2nc(Nc3cn(C)nc3OC)c3ncn(C)c3n2)C[C@@H]1F`, the values for the concentration at half-maximal activity (AC50) in [1] and in assay [2] were 18.6 µM (active) and 20.9 µM (active), respectively. Also, in [4], the IC50 was 16.6 µM (active).
As to `Cc1c(O)cccc1C(=O)NC(CSc1ccccc1)C(O)CN1CC2CCCCC2CC1C(=O)NC(C)(C)C` (centres undefined), the AC50 in [1] and in assay [2] was 20.9 µM (active) each time. For the same molecule, the IC50 in [4] was 18.6 µM (active). The fold change is 1.31 (inactive) in [11] (stronger effect = lower value, cell number ratio, induced over uninduced) and 0.935 in [11] (measured here: relative caspase fold change +Dox/-Dox). The cell count was 2190 in [11] (measured here: total cells with miR-34 induction, stronger effect = lower value) and 1680 in assay [11] (measured here: total cells without miR-34 induction). Further, in assay [10], the z-score is -1.88 (inactive).
For `CCCOc1ccn2c(C(C)=O)cc(-c3ccccc3S(C)(=O)=O)c2c1`, the call in [1], in assay [2] and in [4] was inactive.
